This is an account of results in PubChem BioAssay AID1476 (National Center for Advancing Translational Sciences (NCATS), 2009).

In all, about 200,000 compounds went through this assay and about 4,500 (2.2%) were called active. Roughly 12% stayed inconclusive and do not appear here. Calls come from the whole dose curve; as a rule, active = well fitted inhibition curve with a large enough effect; inconclusive = small, poorly fitted or top-dose-only effect, or effect the other way; inactive = flat fitted curve, though single readings scatter. For the sample, actives were picked, then their nearest neighbours and some compounds at random.
Potency is the fitted concentration of half-maximal effect.

Chain of Cruzipain (Trypanosoma cruzi) (P25779 123-467 limits assumed): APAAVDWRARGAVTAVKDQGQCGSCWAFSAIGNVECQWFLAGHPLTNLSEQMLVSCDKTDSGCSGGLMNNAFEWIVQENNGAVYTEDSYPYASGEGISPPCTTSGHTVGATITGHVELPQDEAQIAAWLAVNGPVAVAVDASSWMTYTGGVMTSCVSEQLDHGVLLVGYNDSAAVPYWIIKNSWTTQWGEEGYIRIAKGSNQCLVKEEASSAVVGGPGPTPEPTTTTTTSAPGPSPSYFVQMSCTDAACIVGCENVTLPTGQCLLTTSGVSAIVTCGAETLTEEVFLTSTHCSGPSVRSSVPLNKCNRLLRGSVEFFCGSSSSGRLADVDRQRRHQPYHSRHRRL

This assay addresses Cruzipain (Trypanosoma cruzi) (UniProt P25779). Briefly: qHTS Assay for Promiscuous and Specific Inhibitors of Cruzain (without detergent).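 For max response, negative = inhibition: plate controls were enzyme without inhibitor for no effect and buffer without enzyme for full effect.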 Note: nearly all actives have a fitted effect of over 40% in size. The note with it: purified cruzain, Z-FR-AMC fluorescence, no detergent. The essentials:
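Detergent-free condition (0.00005% Triton X-100) in acetate buffer pH 5.5 with DTT. 1.5 nM enzyme and compound were pre-mixed 15 min, then 2 uM Z-FR-AMC substrate added; reaction progress from fluorescence change between first and third reads (60 s).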
On the technique in general: In qHTS, concentration-response curves come from the screen itself.
Regarding `COc1ccc(N2CC(C(=O)NCCS(=O)(=O)N3CCN(c4ccccc4)CC3)CC2=O)cc1` (configuration not stated), the max response, negative = inhibition is 3.76% (inactive).

Regarding `CCn1c(C)c(C)c2cc(C(=O)N3CCN(c4cccc(C)c4C)CC3)ccc21`, the max response, negative = inhibition is -25.1% (inactive).

With `O=C(NCc1ccccc1Cl)c1cccn1-c1nnc(N2CCCCC2)s1`, the max response, negative = inhibition is -7.04% (inactive).

With `O=C(Nc1nc2ccc(F)cc2s1)c1nc(SCc2ccccc2F)ncc1Cl`, the max response, negative = inhibition is 1.9% (inactive).

On to `CN1c2ccc(Cl)cc2-c2nc(SCC(=O)Nc3cc(F)ccc3F)ncc2S1(=O)=O`, for which the Potency is 12.6 µM (active).

For `Cc1nc(SCCOc2ccc(Cl)cc2)[nH]c(=O)c1Cc1ccccc1`, the max response, negative = inhibition was -8.31% (inactive).

Turning to `CCOC(=O)c1c(NC(=O)c2ccc(S(=O)(=O)N(CC)CC)cc2)sc2c1CCCCC2`, the max response, negative = inhibition was 8.24% (inactive).

`OCCNc1nc2ccccc2[nH]1`: the max response, negative = inhibition was -0.339% (inactive).

As for `Cc1ccc(OCC(=O)OCc2cc(=O)n3nc(C4CC4)sc3n2)cc1C`, the max response, negative = inhibition was -7.58% (inactive).

With `COc1cc(C2CC(=O)N3CN(Cc4ccccc4)CSC3=C2C#N)ccc1OCc1ccccc1` (configuration not stated), the Potency was 15.8 µM (active).

As for `O=c1cc(CN2CCN(S(=O)(=O)/C=C/c3ccccc3)CC2)c2ccc(O)cc2o1`, the max response, negative = inhibition was -11.9% (inactive).

In the case of `COc1ccc(-c2c(C)nn3c(N4CCC(C(=O)NCCC(C)C)CC4)cc(C)nc23)cc1OC`, the max response, negative = inhibition was 4.69% (inactive).

Consider `COc1cc(OC)c(N(C)C(=O)c2cc3c(=O)oc4ccccc4c3s2)cc1Cl`, for which the max response, negative = inhibition was 6.95% (inactive).

Turning to `O=C(COC(=O)/C(=C/c1cccs1)c1cccs1)NCc1ccccc1Cl`, the max response, negative = inhibition is 3.79% (inactive).

As to `CC(=O)c1ccc2c(ccc3ccccc32)c1`, the max response, negative = inhibition was 6.49% (inactive).

As for `COc1ccccc1OCCCn1c(-c2ccc(Cl)cc2)nc2ccccc2c1=O`, the max response, negative = inhibition is 3.21% (inactive).

Take `Nc1nc(SCc2ccccc2Cl)n[nH]1`: the max response, negative = inhibition was 3.93% (inactive).

Consider `CC(C)OC(=O)c1c(NC(=O)c2ccco2)sc2c1CCCC2`, for which the max response, negative = inhibition was -12.4% (inactive).

Consider `COc1ccc(C(=O)Nc2onc3c2CCCC3)cc1`, for which the max response, negative = inhibition was -6.11% (inactive).

`CC(=O)COc1ccc2c(-c3ccccc3)cc(=O)oc2c1`: the max response, negative = inhibition was 2.99% (inactive).

`COCC(C)n1c(SCc2ccc(C(=O)OC)o2)nc2ccccc2c1=O` (configuration not stated): the max response, negative = inhibition is 12.5% (inactive).

`Cc1ccc2nc(/C(C#N)=C/c3ccc(-c4ccc(C(=O)OC(C)C)cc4)o3)[nH]c2c1`: the Potency is 12.6 µM (active).

For the compound `CN(C)CCNC(=O)/C(=C/c1cccc([N+](=O)[O-])c1)NC(=O)c1ccccc1`, the max response, negative = inhibition is -6.18% (inactive).

For the compound `O=C(Cn1c(=O)n(-c2ccc(F)cc2)c(=O)c2sc3ccccc3c21)NC1CCCC1`, the max response, negative = inhibition was -5.91% (inactive).

On to `CCOc1ccccc1NC(=O)Cn1c(=O)n(Cc2ccco2)c(=O)c2sc3ccccc3c21`, for which the max response, negative = inhibition is -0.26% (inactive).

For `COCCCNC(=S)NC(=O)c1ccc([N+](=O)[O-])cc1`, the max response, negative = inhibition was -9.94% (inactive).

As for `O=C(Nc1nnc(S(=O)(=O)N2CCCCCC2)s1)c1cccc(Br)c1`, the max response, negative = inhibition was 6.01% (inactive).

On to `Cc1ccc(O)c(NC(=O)COc2cc(C)ccc2C)c1`, for which the Potency was 31.6 µM (active).

With `CCCc1cc(=O)[nH]c(SCC(=O)c2cc(C)n(CCC)c2C)n1`, the max response, negative = inhibition is -4.28% (inactive).

For `CC(C)c1ccc(NC(=O)Cn2nnc(C(=O)NCCc3ccccc3)c2N)cc1`, the Potency is 3.16 µM (active).

As for `CCCn1c(=O)c2c(C(F)(F)F)cc(-c3cccs3)nc2n(CCC)c1=O`, the Potency was 6.31 µM (active).

As for `Cc1csc(NC(=O)c2ccc(-c3ccc(Cl)cc3Cl)o2)n1`, the Potency is 10 µM (active).

`COc1cc(Br)cc2cc(S(=O)(=O)c3ccccc3)c(=O)oc12`: the max response, negative = inhibition was -12.9% (inactive).

On to `COC(=O)c1cn(-c2ccccc2)nc1-c1cccnc1`, for which the max response, negative = inhibition was 10.9% (inactive).

On to `Cc1ccc(N2CC(C(=O)Nc3ccc(N(C)C)cc3)CC2=O)cc1Cl` (configuration not stated), for which the max response, negative = inhibition was -3.38% (inactive).

On to `Cc1c(C)n(Cc2ccc(Cl)cc2)c2ccc(C(=O)NCCc3ccc(S(N)(=O)=O)cc3)cc12`, for which the max response, negative = inhibition is -27.4% (inactive).

As for `COCCNC(=O)CSc1c(C)cnc2c1c(=O)n(C)c(=O)n2C`, the max response, negative = inhibition was 7.18% (inactive).

`COc1ccc(-c2csc(NC(=O)CCCc3cccs3)n2)cc1`: the Potency was 10 µM (active).

`C[C@@H]1C(c2ccc(F)cc2)=NN(c2ccc(Br)cc2)[C@H]1C(=O)N1CCOC1=O`: the Potency was 22.4 µM (active).

As to `COc1ccc(C(=O)Nc2nc(-c3ccc(S(=O)(=O)N4CCOCC4)cc3)cs2)cc1`, the max response, negative = inhibition is -19.9% (inactive).

As for `Cc1ccc(C(=O)Nc2c(C(=O)NC(C)(C)C)oc3ccccc23)cc1`, the max response, negative = inhibition was 11.2% (inactive).

`COc1ccc(Cc2nnc(NC(=O)Cc3cccs3)s2)cc1`: the Potency was 20 µM (active).

For `COc1ccccc1/C=C/C1=NC(=C\N(C)C)/C(=O)O1`, the max response, negative = inhibition is -2% (inactive).

`Cc1nc(C)c(-c2csc(NCCc3ccccc3)n2)s1`: the max response, negative = inhibition is -11.5% (inactive).

Take `Cc1ccc(NC(=O)CSc2nc3ccccc3c3nc(CCn4cncc4C)nn23)cc1F`: the max response, negative = inhibition was 6.2% (inactive).

With `Cn1nc(-c2ccccc2)c(CSc2cccc(Cl)c2)c1Cl`, the max response, negative = inhibition is 2.52% (inactive).

In the case of `COc1ccccc1CC(=O)Nc1ccc([N+](=O)[O-])cc1OC`, the max response, negative = inhibition is -6.07% (inactive).

As for `C/C(=C\c1ccco1)C1Nc2cccc3cccc(c23)N1`, the Potency is 3.16 µM (active).

`Cc1ccccc1CN1CCC(CNC(=O)c2cc3ccc4cccnc4c3[nH]2)CC1`: the max response, negative = inhibition was -9.74% (inactive).

For the compound `CCS(=O)(=O)N1CCc2cc(C(=O)N3CCN(c4ccccc4OC)CC3)ccc21`, the max response, negative = inhibition is -11.9% (inactive).

Consider `COc1ccc(CCNC(=O)CN2CCC(n3nnc4cc(F)ccc43)CC2)cc1OC`, for which the max response, negative = inhibition is 14.7% (inactive).

Take `COc1ccc(NC(=O)CCCc2nnc3n(CCC(C)C)c(=O)c4sccc4n23)c(OC)c1`: the max response, negative = inhibition is -6.21% (inactive).

In the case of `COC(=O)Cc1nc2ccccc2[nH]1`, the max response, negative = inhibition is -1.4% (inactive).

In the case of `CCCCNC(=S)N/N=C1\CCCCc2ccccc21`, the max response, negative = inhibition is -19.4% (inactive).

As for `Cc1ccc2nc(CNC(=O)c3ccccc3)[nH]c2c1`, the max response, negative = inhibition was 6.98% (inactive).

With `Cc1ccc(-c2nc3ccccc3[nH]2)cc1N`, the max response, negative = inhibition was 0.934% (inactive).

Turning to `CCCCn1c(=N)c(S(=O)(=O)c2ccccc2)cc2c(=O)n3cccc(C)c3nc21`, the max response, negative = inhibition was 14.5% (inactive).
